Test results published in PubChem BioAssay.
For part of these data: Entries with a potency or affinity are not part of this list. Calls of active or inactive are those of the source.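 Rule for the calls, unless noted: active = earlier screen potentiator hit that boosts the TRPC4 ion channel at some dose, with a dose response; inactive = no potentiation, no dose response, or not a prior hit.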

Tests used:
[1] = tested on: TRPC4 beta (transient receptor potential cation channel C4), mouse; test: activators of mouse TRPC4 channel, confirmation, cell-based, Fluo4 calcium, HEK293 TRPC4beta/mu-opioid, duplicates, 10 µM (AID 2426;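 active = fluorescence ratio normalized to control raised more than 50% in primary screen plus both repeat runs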); details: Fluo4 calcium fluorescence, at 10 µM; active compounds read high
[2] = tested on: transient receptor potential cation channel C4 beta (TRPC4), mouse; test: activators of mouse TRPC4 channel, confirmation, cell-based, second round, Fluo4, HEK293 TRPC4beta/mu-opioid, 1 µM (AID 2461;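 active = primary screen active and over 50% activation in each of two duplicate runs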); details: Fluo4 calcium fluorescence, at 1 µM; active compounds read high
[3] = tested on: TRPC4 (transient receptor potential cation channel C4 beta), mouse; test: positive allosteric modulators of mouse TRPC4, confirmation, cell-based, second round, Fluo-4, HEK293 TRPC4beta/mu-opioid, 1 µM (AID 2554;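 active = primary screen hit whose fluorescence ratio, in both repeats, exceeds the weak agonist control mean by 3 SD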); details: DAMGO EC20, Fluo-4 calcium flux, at 1 µM; active compounds read high
[4] = tested on: TRPC4 beta (transient receptor potential cation channel C4), mouse; test: positive allosteric modulators of mouse TRPC4, confirmation, cell-based, Fluo-4, HEK293 TRPC4beta/mu-opioid (AID 2555;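 active = primary screen hit whose calcium fluorescence ratio, in both repeats, exceeds the weak agonist control mean by 3 SD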); details: DAMGO EC20, Fluo-4 calcium flux, at 10 µM; active compounds read high
[5] = target: Short transient receptor potential channel 4 (Mus musculus) (UniProt Q9QUQ5); test: inhibitors of mouse TRPC4 channel, confirmation, cell-based, Fluo4, HEK293 TRPC4beta/mu-opioid (AID 2636;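 active = calcium signal cut by more than 3 SD below the full-agonist control yet still positive, in both repeats and the earlier primary screen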); details: DAMGO, Fluo4 calcium flux, at 10 µM; active compounds read high
Chain of Short transient receptor potential channel 4 (Mus musculus) (Q9QUQ5 whole entry, looked up): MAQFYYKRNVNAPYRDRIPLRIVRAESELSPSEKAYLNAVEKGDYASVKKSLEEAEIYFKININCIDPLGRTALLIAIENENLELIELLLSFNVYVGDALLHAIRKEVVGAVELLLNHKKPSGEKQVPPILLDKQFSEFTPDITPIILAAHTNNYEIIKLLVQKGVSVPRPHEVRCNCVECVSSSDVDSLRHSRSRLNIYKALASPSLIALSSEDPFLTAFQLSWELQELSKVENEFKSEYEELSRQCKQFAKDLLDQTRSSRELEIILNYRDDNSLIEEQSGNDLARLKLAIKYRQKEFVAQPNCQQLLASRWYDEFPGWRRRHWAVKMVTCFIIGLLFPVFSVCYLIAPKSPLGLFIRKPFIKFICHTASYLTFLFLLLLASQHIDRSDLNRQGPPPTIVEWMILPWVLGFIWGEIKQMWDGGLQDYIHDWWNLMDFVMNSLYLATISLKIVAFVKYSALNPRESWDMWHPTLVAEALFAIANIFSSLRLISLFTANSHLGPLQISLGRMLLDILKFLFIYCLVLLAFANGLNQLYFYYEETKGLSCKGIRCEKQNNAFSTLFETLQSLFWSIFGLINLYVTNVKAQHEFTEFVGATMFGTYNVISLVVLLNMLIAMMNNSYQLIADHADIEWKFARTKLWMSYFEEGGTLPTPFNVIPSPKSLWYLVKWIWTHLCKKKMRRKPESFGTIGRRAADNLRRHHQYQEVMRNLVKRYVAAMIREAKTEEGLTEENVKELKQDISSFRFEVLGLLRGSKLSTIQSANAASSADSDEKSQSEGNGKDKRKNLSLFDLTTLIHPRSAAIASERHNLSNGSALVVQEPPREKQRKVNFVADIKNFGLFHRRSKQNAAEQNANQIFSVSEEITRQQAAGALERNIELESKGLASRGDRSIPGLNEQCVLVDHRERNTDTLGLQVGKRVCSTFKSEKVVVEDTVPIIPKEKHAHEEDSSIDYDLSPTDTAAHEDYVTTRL

[6] = target: Short transient receptor potential channel 4 (Mus musculus) (UniProt Q9QUQ5); test: inhibitors of mouse TRPC4 channel, confirmation, cell-based, second round, Fluo4, HEK293 TRPC4beta/mu-opioid, 1 µM (AID 2637;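 active = calcium signal ratio cut to more than 3 SD under the fully stimulated control mean yet still positive, in both repeats and the primary screen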); details: Fluo4 calcium flux, DAMGO, at 1 µM; active compounds read high
[7] = target: Short transient receptor potential channel 4 (Mus musculus) (UniProt Q9QUQ5); test: mouse TRPC4 channel activators, dose response, cell-based, HEK293 TRPC4/mu-opioid, Fluo-4 calcium (AID 434937;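 active = primary screen activator hit with a dose response curve and TRPC4 channel activation at any tested dose; inactive = no activation, no dose response, or not a primary hit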)
[8] = target: Short transient receptor potential channel 4 (Mus musculus) (UniProt Q9QUQ5); test: TRPC4 positive allosteric modulators, dose response, cell-based, HEK293 TRPC4/mu-opioid, Fluo-4 calcium, EC20 DAMGO (AID 434941);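 note: calcium entry triggered by an EC20 dose of DAMGO at the co-expressed mu-opioid receptor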
[9] = target: Short transient receptor potential channel 4 (Mus musculus) (UniProt Q9QUQ5); test: mouse TRPC4 channel inhibitors, dose response, cell-based, HEK293 TRPC4/mu-opioid, Fluo-4 calcium (AID 434942;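 active = primary screen inhibitor hit that blocks the TRPC4 channel at some tested dose, yielding a dose curve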)
[10] = target: Short transient receptor potential channel 6 (Mus musculus) (UniProt Q61143); test: inhibition of mouse TRPC6 channel, confirmation, selectivity assay for TRPC4 inhibitor project, cell-based, HEK293, membrane potential dye, duplicate (AID 434948;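 active = active in primary screen and both duplicates, each dropping signal beyond three positive-control SD with fluorescence still positive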); details: HEK293 TRPC6, membrane potential dye fluorescence, at 10 µM, stimulated with maximal-effect acetylcholine; active compounds read high
Chain of Short transient receptor potential channel 6 (Mus musculus) (Q61143 whole entry, looked up): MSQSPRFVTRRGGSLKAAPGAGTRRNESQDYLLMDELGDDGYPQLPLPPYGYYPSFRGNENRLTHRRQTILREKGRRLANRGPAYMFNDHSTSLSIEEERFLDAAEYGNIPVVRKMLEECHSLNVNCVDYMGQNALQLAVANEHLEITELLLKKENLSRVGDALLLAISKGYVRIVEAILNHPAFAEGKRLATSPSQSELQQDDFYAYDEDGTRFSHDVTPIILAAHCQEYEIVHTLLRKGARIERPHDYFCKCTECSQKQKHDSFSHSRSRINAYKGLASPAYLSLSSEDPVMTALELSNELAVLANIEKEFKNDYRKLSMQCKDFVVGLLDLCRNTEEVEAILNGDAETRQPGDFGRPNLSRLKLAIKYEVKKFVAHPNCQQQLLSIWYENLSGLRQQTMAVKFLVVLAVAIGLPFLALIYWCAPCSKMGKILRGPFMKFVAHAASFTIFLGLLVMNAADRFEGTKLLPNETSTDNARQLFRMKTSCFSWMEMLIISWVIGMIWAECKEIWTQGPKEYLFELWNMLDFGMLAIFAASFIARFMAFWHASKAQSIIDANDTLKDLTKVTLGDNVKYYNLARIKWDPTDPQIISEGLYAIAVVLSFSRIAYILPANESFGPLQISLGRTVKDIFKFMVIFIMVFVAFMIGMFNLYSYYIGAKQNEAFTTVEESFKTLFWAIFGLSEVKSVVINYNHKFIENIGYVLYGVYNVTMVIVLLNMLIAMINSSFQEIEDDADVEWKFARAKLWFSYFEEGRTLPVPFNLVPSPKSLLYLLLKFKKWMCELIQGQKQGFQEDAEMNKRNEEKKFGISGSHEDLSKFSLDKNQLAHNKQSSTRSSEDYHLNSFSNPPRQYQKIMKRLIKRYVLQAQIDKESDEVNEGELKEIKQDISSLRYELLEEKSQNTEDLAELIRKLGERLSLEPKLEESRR

[11] = target: Short transient receptor potential channel 6 (Mus musculus) (UniProt Q61143); test: activation of mouse TRPC6 channel, confirmation, selectivity assay for TRPC4 activator project, cell-based, HEK293, membrane potential dye, duplicate (AID 434950;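 active = membrane potential signal rise above negative control mean plus 3 SD in both duplicates, also active in the earlier TRPC4 screen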); details: HEK293 TRPC6, membrane potential fluorescence, at 10 µM; active compounds read high
[12] = target: Short transient receptor potential channel 6 (Mus musculus) (UniProt Q61143); test: TRPC6 potentiation by TRPC4 potentiator hits, confirmation, selectivity assay for TRPC4 potentiator project, HEK293 cells, membrane potential dye, duplicate (AID 434952;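 active = compound raising the membrane signal above positive-control mean plus 3 SD in both repeats, and a primary screen hit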); details: HEK293 TRPC6, membrane potential dye fluorescence, at 10 µM, maximal acetylcholine added after compound; active compounds read high
[13] = target: Short transient receptor potential channel 4 (Mus musculus) (UniProt Q9QUQ5); test: calcium flux activators in TRPC4/5HT1a cells, counter-screen for TRPC4 activator project, cell-based, second counter screen, HEK293 TRPC4/5HT1a, Fluo-4 (AID 434977;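 active = calcium signal rise above buffer-control mean plus 5 SD in both duplicates, and also a hit in the primary screen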); details: Fluo-4 calcium flux, at 10 µM; active compounds read high
[14] = calcium flux inhibitors in TRPC4/5HT1a cells, confirmation, counter-screen for TRPC4 inhibitor project, cell-based, second counter screen, HEK293 TRPC4/5HT1a, Fluo-4 (AID 434978;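 active = primary screen active whose calcium signal fell more than 3 SD beyond the full-serotonin control mean in both duplicate plates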;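 for outcome: serotonin given first at submaximal then at maximal dose after compound preincubation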); details: Fluo-4 calcium flux, at 10 µM, serotonin added to trigger calcium flux; active compounds read high
[15] = tested on: TRPC4 (mouse), co-expressed with 5HT1a in HEK293; test: calcium flux potentiators in TRPC4/5HT1a cells, confirmation, counter-screen for TRPC4 potentiator project, cell-based, second counter screen, HEK293 TRPC4/5HT1a, Fluo-4 (AID 434979;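 active = signal rise over 3 SD above mean of control wells given weak agonist, in both repeats and first screen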); details: Fluo-4 calcium flux, at 10 µM, serotonin added at its EC20 dose; active compounds read high
[16] = calcium flux activation in mu-opioid HEK293 cells, confirmation, counter-screen for TRPC4 activator project, cell-based, HEK293 mu-opioid receptor line (AID 449723;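 active = hit in primary screen, with calcium signal over 5 SD above buffer well mean in both duplicates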;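 note: counter screen cells carry the mu-opioid receptor alone and lack TRPC4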); details: Fluo-4 calcium fluorescence, at 10 µM; active compounds read high
[17] = calcium flux enhancement in mu-opioid HEK293 cells, confirmation, counter-screen for TRPC4 allosteric potentiator project, cell-based, HEK293 mu-opioid receptor line (AID 449724;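 active = calcium signal rise more than 3 SD above the low-dose agonist control mean, in both duplicate plates and the primary screen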); details: Fluo-4 calcium flux, at 10 µM, compound added before EC20 DAMGO stimulus; active compounds read high

CCOC(=O)c1sc2nc(CC(=O)OC)nc(NCc3ccc(F)cc3)c2c1C
outcome [1]: inactive | outcome [2]: inactive | outcome [3]: inactive | outcome [4]: inactive | outcome [5]: inactive | outcome [6]: inactive | outcome [7]: inactive | outcome [8]: inactive | outcome [9]: inactive | outcome [10]: inactive | outcome [11]: inactive | outcome [12]: inactive | outcome [13]: inactive | outcome [14]: inactive | outcome [15]: inactive | outcome [16]: inactive | outcome [17]: inactive

O=C(COc1ccc(Br)cc1Cl)c1ccc[nH]1
outcome [1]: inactive | outcome [2]: inactive | outcome [3]: inactive | outcome [4]: inactive | inhibition [5]: 89% (active) | outcome [6]: inactive | outcome [7]: inactive | outcome [8]: inactive | outcome [9]: inactive | outcome [10]: inactive | outcome [11]: inactive | outcome [12]: inactive | outcome [13]: inactive | inhibition [14]: 43.7% (active) | outcome [15]: inactive | outcome [16]: inactive | outcome [17]: inactive

Cc1cc(NC(=O)CSCC(=O)Nc2ccc(Cl)c(C(F)(F)F)c2)no1
outcome [1]: inactive | outcome [2]: inactive | outcome [3]: inactive | outcome [4]: inactive | inhibition [5]: 71% (active) | outcome [6]: inactive | outcome [7]: inactive | outcome [8]: inactive | outcome [9]: inactive | outcome [10]: inactive | outcome [11]: inactive | outcome [12]: inactive | outcome [13]: inactive | inhibition [14]: 35.2% (active) | outcome [15]: inactive | outcome [16]: inactive | outcome [17]: inactive
